CFTR F508del cor: correctors of CFTR F508del function in bronchial epithelial cells. CFBE cells, YFP halide quenching; stimulated with forskolin plus potentiator P3; % fluorescence drop versus neutral controls. activity (quench increase), % at 7.58 µM. 350,000 compounds, 0.36% hits;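 active = mean added fluorescence quench of at least 8% versus neutral control, with both replicates also reaching 8%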;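 note: cells transiently co-express mutant CFTR-F508del with the halide-sensitive YFP; corrector assay measuring rescue of mutant channel to the surface after 24 h compound exposure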
SKN-1 inh: C. elegans SKN-1 inhibition | C. elegans VP596 Pgst-4::GFP/RFP ratio, acrylamide-induced, 24 h | inhibition, % at 21.8 µM | 360,000 compounds, 0.49% hits;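 active = interference check ratio from 0.5 to 1.5 plus GFP to RFP signal ratio inhibition reaching or exceeding a fixed threshold, cut at about 30% in these data, passing the limit was not always enough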
MPTP block: permeability transition pore inhibition; isolated mouse mitochondria, Ca2+ swelling absorbance, 30 min; inhibition, % at 10 µM; 360,000 compounds, 1.4% hits; AID 602449;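 active = inhibition of 50% or more, scaled per plate between neutral and stimulator controls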;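 note: 0% = DMSO wells given calcium and 100% = 1 mM EGTA wells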
NRP1-CendR mod: NRP-1/CendR interaction modulation; O14786; FAM-RPARPAR peptide binding to NRP-1, fluorescence polarization; inhibition, % at 25 µM; 360,000 compounds, 0.85% hits; AID 602438;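 active = inhibition or corrected inhibition above about 18%, plus a signal ratio from 0.5 to 1.5, limit read from the data, passing the limit was not always enough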
ATG4B inhibitor: ATG4B (human) cysteine protease inhibition. Q9Y4P1. ATG4B cleavage of LC3-PLA2, NBD-HPC fluorescence, 1 h. inhibition, % at 8.33 µM. 340,000 compounds, 0.51% hits. AID 504462; in the data active = inhibition above about 40%
* = called active by the depositor; . = not tested or not shown; ! = a repeat was not active. An excerpt weighted towards active compounds, which were near 2.7% of everything screened.

SMILES	CFTR F508del cor	SKN-1 inh	MPTP block	NRP1-CendR mod	ATG4B inhibitor
Cc1ccc(CNC(=O)c2ccc3c(=O)c(O)c(-c4ccc(C)cc4)[nH]c3c2)cc1	14*	19	9	17	-8
CC(C)C[C@@H](COCc1ccc(C(F)(F)F)cc1)N1CCN(C(=O)c2ccc(C(F)(F)F)cc2)CCC1=O	9.6*	-2	-1	-9	.
Cc1[nH]c2ccccc2c1-c1csc(N)n1	1	-19	-1	-2	-1
C[C@H](NC(=O)c1[nH]cnc1C(=O)Nc1ccc(Cl)cc1)c1ccccc1	4	5	4	37*	-21
COC(=O)c1nc(-c2ccccc2)oc1N(C)C	.	32*	0	-12	5
COc1cc(O)cc2cc3c(c(O)c12)C(=O)CC(C)(O)O3 (stereo not drawn)	5	-13	-1	38*	-7
N#CC1(c2ccccc2)CCCN1C(=O)c1ccccc1Cl (stereo not drawn)	.	4	-6	26*	-3
CCC(c1nnnn1CCOC)N1CCN(Cc2ccccc2)CC1 (stereo not drawn)	.	36*	2	1	2
Cc1noc(C)c1NC(=O)Nc1ccc2c(c1)C(=O)N([C@@H](C)CO)C[C@@H](C)[C@@H](CN(C)Cc1ccccc1)OCCCC[C@@H](C)O2	-1	.	.	.	.
CCCN(CC1CC1)c1cc2c(c3c1ccn3C)C1CCC2O1 (stereo not drawn)	-1	8	1	22*	.
O=C(NC1CCCCC1)c1cc(C2CC2)nn1-c1ccccc1	22*	-7	-1	7	2
COc1ccc([N+](=O)[O-])cc1NC(=O)CCNC(=O)Cn1ccc2ccccc2c1=O	-2	-15	0	30*	-3
O=C(NN=C1CCCCCCCCCCC1)c1ccccc1F	.	3	1	28*	21
CCC(=O)Nc1ccc2c(c1)OC[C@@H](C)N(CC1CCCCC1)C[C@H](C)[C@H](OC)CN(C)C2=O	-1	.	.	.	.
CC(=O)NCCNc1nc(NC(C)C)nc2ccsc12	-1	7	-1	26*	.
Cc1ccc(S(=O)(=O)NC(=O)c2cc(C)n(-c3ccccc3)c2C)cc1	0	-2	3	-5	1
O=C(N/N=C/c1ccccn1)c1cc(C2CC2)[nH]n1	1	3	0	-9	3
CN(C)CC1CCCCC1OC(=O)c1ccc(Br)cc1 (stereo not drawn)	-3	7	12	-1	2
C[C@@H](NC(=O)c1nc[nH]c1C(=O)NCCCCCNC(=O)OC(C)(C)C)c1ccccc1	0	18	-2	7	5
CO[C@H]1CN(C)C(=O)c2cc(NS(=O)(=O)c3cccc(Cl)c3)ccc2OC[C@@H](C)NC[C@@H]1C	2	.	.	.	.
Cc1noc(C)c1NC(=O)Nc1ccc2c(c1)C(=O)N([C@@H](C)CO)C[C@@H](C)[C@H](CN(C)Cc1ccccc1)OCCCC[C@H](C)O2	-1	.	.	.	.
COc1ccc(S(=O)(=O)Nc2ccc3c(c2)CC(=O)N([C@@H](C)CO)C[C@@H](C)[C@H](CN(C)Cc2ccc4c(c2)OCO4)O3)cc1	4	.	.	.	.
CC(C)COC(=O)N(C)C[C@@H]1OCc2ccccc2-c2c(n(C)c3ccccc23)C(=O)N([C@H](C)CO)C[C@@H]1C	0	.	.	.	.
O=C(NNC(=O)c1ccc2ccccc2c1)c1cccc(Br)c1	-3	7	0	4	0
CCCS(=O)(=O)NC(=O)C1(C)CCN(C(=O)c2cccc(C)c2C)C1 (stereo not drawn)	2	35*	-3	-1	.
SMILES	CFTR F508del cor	SKN-1 inh	MPTP block	NRP1-CendR mod	ATG4B inhibitor
COc1ccc(CN(C)C[C@H]2OCCCC[C@H](C)Oc3ccc(NS(C)(=O)=O)cc3C(=O)N([C@H](C)CO)C[C@H]2C)cc1	-5	.	.	.	.
CC(=O)C(C(c1ccccc1)N1CCCc2ccccc21)N1CCOCC1 (stereo not drawn)	-1	9	4	24*	-8
CO[C@@H](CN(C)C(=O)C1CCOCC1)[C@H](C)CN([C@@H](C)CO)S(=O)(=O)c1ccccc1	1	.	.	.	.
O=C(O)c1cccc(-n2cccc2C=C2C(=O)c3ccccc3C2=O)c1	1	8	-1	5	28
O=C(Nc1ccc(Cl)cc1)NC1CCCCC1	.	8	17	3	1
O=C(CSc1nc2ccccc2c(=O)n1-c1ccc(F)cc1)NCc1ccco1	-2	11	-1	1	19
CCCNC(=O)N1[C@H](C#N)[C@H](c2ccc(C#Cc3ccc(F)cc3)cc2)[C@@H]1CO	8.4*	.	.	.	.
CC(=O)c1c(C)[nH]c(C(=O)OCc2nnc(-c3ccc([N+](=O)[O-])cc3)o2)c1C	9.2*	-16	2	0	8
Cc1ccc(S(=O)(=O)N2CCCCC2)cc1NC(=O)c1ccccc1Cl	1	-5	-1	4	0
C[C@@H](O)C#Cc1ccc2c(c1)O[C@@H](CN(C)Cc1ccncc1)[C@@H](C)CN([C@@H](C)CO)S2(=O)=O	2	.	.	.	.
Cc1cc2cc(CNC(=S)Nc3ccc(OC(F)F)cc3)ccc2n1C	-1	46*	4	7	-10
C[C@@H]1CN([C@H](C)CO)C(=O)c2cccc(NC(=O)Nc3ccc4c(c3)OCO4)c2O[C@@H]1CN(C)S(=O)(=O)c1ccccc1	1	.	.	.	.
O=C(O)CN1C(=O)/C(=C\c2cc(Br)ccc2OCc2ccc(F)cc2)SC1=S	4	-12	4	-86	22
Cc1ccc(-c2cnc3c(c2)C(=O)N([C@@H](C)CO)C[C@@H](C)[C@H](CN(C)C(=O)c2cccnc2)O3)cc1	4	.	.	.	.
O=C(c1ccccn1)N1CCN(S(=O)(=O)c2ccccc2)CC1	1	-4	-1	24*	-10
CCc1nnc(NC(=O)CSc2nc3c(cc2C#N)CCCC3)s1	.	13	1	-15	-10
NC(=O)c1ccc(N2CCN(c3ccccc3O)CC2)c([N+](=O)[O-])c1	0	6	1	-2	33
C[C@@H]1CN([C@@H](C)CO)C(=O)c2cccc(N(C)C)c2O[C@@H]1CN(C)S(=O)(=O)c1cccs1	-1	.	.	.	.
Cc1ccc(C)c(S(=O)(=O)/N=C2\C=C(NS(=O)(=O)c3ccccc3)C(=O)c3ccccc32)c1	5	39*	15	20	-4
O=C(CNC(=O)c1cccs1)N=Nc1c(O)[nH]c2ccc([N+](=O)[O-])cc12	-5	22	-1	30*	1
COc1cccc(NC(=O)N(C)C[C@H]2OCc3ccccc3-c3c(n(C)c4ccccc34)C(=O)N([C@H](C)CO)C[C@H]2C)c1	8.4*!	.	.	.	.
Cc1ccc(-c2oc3ccccc3c(=O)c2OCC(=O)O)cc1	0	-3	-3	19*	-6
NC(=O)[C@H]1CC2(CC(c3cccc(NC(=O)CC(c4ccccc4)c4ccccc4)c3)=NO2)CN1C(=O)C(c1ccccc1)c1ccccc1 (stereo partly drawn)	3	7	-2	30*	-4
Cc1nnc(SCC(=O)Nc2cccc(S(N)(=O)=O)c2)n1-c1ccccc1	0	12	-1	8	-6

From PubChem BioAssay
